# Experimental data: PubChem BioAssay (NCATS)
# Records with an inconclusive call do not appear. Entries that show only a call come without a potency. Calls of active or inactive are those of the source. The call rests on the fitted dose curve; in most records, active means well fitted curve in the direction sought with a large enough effect; inconclusive means small, poorly fitted or top-dose-only effect, or another doubt; inactive means no such curve, though single readings can be large; an effect the other way counts as inactive or inconclusive.
# How the values were obtained:
# [1] = target: Aldehyde dehydrogenase, mitochondrial (Homo sapiens) (UniProt P05091); assay: qHTS for Inhibitors of the Aldehyde Dehydrogenase Family (ALDH2) Primary screen (AID 2061308); further: nearly all actives have a fitted effect of over 55% in size
# [2] = target: Retinaldehyde dehydrogenase 3 (Homo sapiens) (UniProt P47895); assay: qHTS for Inhibitors of the Aldehyde Dehydrogenase Family (ALDH1A3) Primary screen (AID 2061315)
SMILES,Potency [1],Potency [2]
CC(C)(NC(=O)Nc1ccccc1Cl)C(=O)N1CCC(C(=O)O)CC1,inactive,inactive
c1ccc(OCc2nnc3ccc(-c4ccccc4)nn23)cc1,inactive,inactive
Cc1cc(N[S+](=O)([O-])c2ccc(NC(=O)Cn3c(=O)oc4ccc(Cl)cc43)cc2)no1,inactive,inactive
COc1cc(O)c(C(CC(=O)N2CCCC(C(=O)c3ccccc3)C2)c2ccc3c(c2)OCO3)c(OC)c1 (stereo not given),inactive,inactive
Oc1ccc(CNCc2ccc3c(c2)OCO3)c2cccnc12,inactive,inactive
Cc1ccnc(NC(=S)N[C@H]2CCN(c3cccc(C(F)(F)F)c3)C2)c1,inactive,inactive
Cc1cc(C)nc(NC(=S)N2CCN(c3ccc(F)c(F)c3F)CC2)c1,inactive,inactive
COc1cc([C@H]2O[C@H](c3cc(OC)c4c(c3)OCO4)[C@H](C)[C@H]2C)cc(OC)c1OC,inactive,inactive
N#Cc1ccc(S(=O)(=O)N2CCN(S(=O)(=O)c3ccc4c(c3)OCCO4)CC2)cc1,inactive,inactive
Cc1cc2c(s1)c1cnn(Cc3c(Cl)cccc3Cl)c(=O)c1n2C,inactive,inactive
CCCc1cc(F)c(S(=O)(=O)N2CCN(S(=O)(=O)c3ccc4c(c3)OCCO4)CC2)cc1F,inactive,inactive
Oc1ccc(COC2CCCC2)c2cccnc12,inactive,inactive
Fc1ccc(-c2nc(CCCCSc3nnc(-c4cccc5ccccc45)o3)no2)cc1,inactive,inactive
CCOC(=O)c1ccc(-c2ccc3ncnc(NCc4ncc[nH]4)c3c2)o1,inactive,inactive
Nc1nc2c(ncn2C2OC3COP(=O)(O)OC3C2O)c(=O)[nH]1 (stereo not given),inactive,inactive
COc1ccc2nc(-c3ccccc3OCc3ccccc3)sc2c1,inactive,inactive
Cc1cc2c(s1)c1cnn(Cc3cc(F)c(F)cc3F)c(=O)c1n2C,inactive,inactive
NC(=O)c1ccnc2c(O)cccc12,inactive,inactive

SMILES,Potency [1],Potency [2]
COc1ccc(-c2nc3ccccc3s2)cc1OC,inactive,inactive
O=C1CCCc2cc(S(=O)(=O)Nc3cnccc3C(=O)Nc3nc(-c4ccccc4)cs3)ccc2N1,inactive,inactive
O=C(CN1C(=O)N/C(=C\c2cccn2-c2cccc(C(=O)O)c2)C1=O)Nc1ccccc1F,inactive,inactive
COc1ccc(Cl)cc1S(=O)(=O)N1CCN(S(=O)(=O)c2ccc3c(c2)OCCO3)CC1,inactive,inactive
CCCn1c(C)nc2c(NCCCN3CCCCC3C)nc(C)nc21 (stereo not given),inactive,inactive
c1csc(CNc2ncnc3ccc(-c4ccoc4)cc23)c1,inactive,inactive
Cc1ccc(OCCn2c(CCNC(=O)c3cc(F)cc(F)c3)nc3ccccc32)cc1,inactive,inactive
CN(CC(F)(F)F)c1nc(NCc2ccc(-c3cccnc3)cc2)c2ccccc2n1,inactive,inactive
NC(=O)C1CCN(c2nc(-c3cccs3)cs2)CC1,inactive,inactive
c1csc(CNc2ncnc3ccc(-c4ccc5c(c4)OCO5)cc23)n1,inactive,inactive
COc1ccc(C(=O)Nc2nnc(-c3ccco3)o2)cc1OC,inactive,inactive
O=C1CCc2cc(S(=O)(=O)Nc3ccccc3Cl)ccc2N1,inactive,inactive
Cc1ccc(-c2nccc(=O)n2CC(=O)N(C)C(C)c2ccco2)cc1 (stereo not given),inactive,inactive
COc1cnc(-c2ccccc2C(C)C)nc1NCc1ccc(-c2cccnc2)cc1,inactive,inactive
Cc1cc2c(s1)c1cnn(Cc3ccc(Br)cc3F)c(=O)c1n2C,inactive,inactive
CC(=O)Nc1cccc(S(=O)(=O)Nc2ccc(C)c(C)c2)c1,inactive,inactive
Cc1nc(N2CCOCC2)c2nc(-c3ccccc3)n(CCN3CCCC3)c2n1,inactive,inactive
